Measured values as given in PubChem BioAssay (NCATS).
Values without a mark were called inactive. Records with an inconclusive call do not appear. Activity calls are given as the source filed them. Unless noted, the call rests on the fitted dose curve; in most records, active means well fitted cell-killing curve with a large enough effect; inconclusive means small, poorly fitted or top-dose-only effect; inactive means flat fitted curve, though single readings scatter.

Test system: not listed separately
Assay: Cell Viability - LYMP1-002 - Assay at 16 hr (AID 948); further: potency means the concentration at half of the fitted maximal effect;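 on activity change, negative = cytotoxicity: 0% = DMSO alone and full effect = 92 µM tetraoctylammonium bromide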
Conditions: LYMP1-002 lymphoblastoid cell viability; series mostly up to 92.2 µM; activity change, negative = cytotoxicity: at the top concentration
Outline: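 Seed 2500 LYMP1-002 cells per well in complete medium and hold 5 hr at 37 C. Add compound across a concentration series and incubate 16 hr at 37 C. Add CellTiter-Glo, wait 30 min at room temperature, read luminescence.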

Compound	activity change, negative = cytotoxicity	Potency
COc1cc(C=O)ccc1O	-2.15%	
CCCCC(CC)COC(=O)c1ccccc1C(=O)O (centres undefined)	-2.72%	
Nc1ccc(O)cc1		50.1 µM (active)
O=C(Oc1ccccc1)c1ccccc1O	-0.427%	
Brc1ccccc1-c1ccccc1	-2.49%	
CC(C)C(C)(C)C(C)(C)C(C)(C)S	0.984%	
Cc1cc(C(C)(C)C)c(O)c(C(C)(C)C)c1	3.26%	
O=C(c1ccccc1)c1ccccc1	-5.95%	
C1=CC2C3C=CC(C3)C2C1 (centres undefined)	-5.59%	
CC(C)(c1ccc(O)cc1)c1ccc(O)cc1		inactive
CCCC(=O)c1cc(O)c(O)cc1O	-10.6%	
Oc1ccccc1	-4.78%	
c1ccc2occc2c1	-3.68%	
Cc1ccc(O)cc1	-8.91%	
OCc1c[nH]c2ccccc12	-0.625%	
CCCCCCCCCCCCCCCC[n+]1ccccc1		25.1 µM (active)
CC(=O)OC/C=C(C)/C=C/C=C(C)/C=C/C1=C(C)CCCC1(C)C	-13.1%	
Nc1c2ccccc2nc2ccccc12		15.8 µM (active)
O=C(NO)c1ccccc1	-3.6%	
Nc1cccc2c(N)cccc12	-12.7%	

Target: Pyruvate kinase PKM (Homo sapiens) (UniProt P14618)
Sequence (P14618 whole entry, looked up): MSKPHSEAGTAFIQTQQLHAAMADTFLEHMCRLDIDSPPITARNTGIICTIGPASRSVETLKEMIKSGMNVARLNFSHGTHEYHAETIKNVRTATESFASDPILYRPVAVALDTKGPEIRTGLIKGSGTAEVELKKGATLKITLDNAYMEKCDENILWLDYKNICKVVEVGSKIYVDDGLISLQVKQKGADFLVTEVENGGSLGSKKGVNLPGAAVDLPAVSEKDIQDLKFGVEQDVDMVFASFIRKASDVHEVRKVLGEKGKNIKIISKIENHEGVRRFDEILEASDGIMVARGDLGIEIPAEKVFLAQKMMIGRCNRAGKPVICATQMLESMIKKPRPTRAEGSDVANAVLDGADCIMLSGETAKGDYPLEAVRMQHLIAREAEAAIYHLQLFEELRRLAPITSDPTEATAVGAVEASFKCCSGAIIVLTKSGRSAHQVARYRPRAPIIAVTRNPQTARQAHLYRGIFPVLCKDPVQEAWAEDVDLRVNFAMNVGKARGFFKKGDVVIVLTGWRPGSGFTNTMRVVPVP
Assay: qHTS Assay for Activators of Human Muscle Pyruvate Kinase (AID 954; active means well fitted curve in the direction sought with a large enough effect, not every such curve was filed as active;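 further: 0% = uninhibited enzyme and -100% = no enzyme or full thiadiazolimine inhibition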)
Conditions: purified human muscle pyruvate kinase, luciferase-coupled luminescence, 1 h; series mostly up to 57.5 µM; activity change, negative = inhibition: at the top concentration
Outline: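 Compound pinned into substrate mix (0.5 mM PEP, 0.1 mM ADP), then 0.1 nM PKM2 added; 1 h, RT. Stop/detection luciferase reagent added, luminescence read. Normalized to no-inhibition and no-enzyme or reference-inhibitor controls.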

Compound	activity change, negative = inhibition
CN(C)c1cc2c(Nc3ccc4c(cnn4Cc4ccccc4)c3)ncnc2cn1	-4.21%
O=C1NC(c2cccc([N+](=O)[O-])c2)=CCN1c1ccccc1O	-12.1%
O=[N+]([O-])c1ccc(-c2nc(-c3ccc(F)cc3)c(-c3ccncc3)[nH]2)cc1	-10%
Brc1ccc([C@H]2CN3CCSC3=N2)cc1	-38%
COc1ccccc1N1CCN(CCN2C(=O)CC3(CCCC3)CC2=O)CC1	-27%
C[N+](C)(C)CCO	-10.9%
CC(C)N(CCC(=O)c1ccc2ccccc2c1)Cc1ccccc1	8.53%
Cn1cnc2c(NCc3ccccc3)nc(NCCO)nc21	-6.05%
NC(N)=NCCCCN=C(N)N	-10.8%
